The values that follow come from PubChem BioAssay.

A short description of experiment [1]: P. berghei load reduction in hepatocytes – cell-based, HepG2, luciferase luminescence, HepG2 viability, primary screen (AID 624349; in the data active = parasite load remaining mostly below about 12%, no sharp cut-off; inactive = mostly above about 10%;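 also: 100% = mean of DMSO negative control wells on the same plate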). As to conditions: P. berghei liver stage in HepG2, luciferase luminescence, concentration not given here; parasite load remaining: stronger effect = lower value; viability: measured here: HepG2 viability without parasites.
Experiment [2] can be described thus: signal quenchers or enhancers, Cy5 substrate/SSB – biochemical, NIH Clinical Collection, E. coli SSB, artefact control for HCV NS3 helicase inhibitor project (AID 743268). As to conditions: Cy5-oligo bound E. coli SSB, fluorescence interference.
Experiment [3] has as its system Hepatitis C virus NS3 helicase. In words: blockers of NS3h binding to DNA – biochemical, fluorescence polarization, NIH Clinical Collection, primary screen (AID 743270). As to conditions: NS3 helicase binding to Cy5-dT15 DNA, stronger effect = higher value, concentration not given here.
Experiment [4] has as its target Single-stranded DNA-binding protein (Escherichia coli (strain K12)) (UniProt P0AGE0). Put plainly: SSB-ssDNA binding inhibitors – biochemical, fluorescence polarization, NIH Clinical Collection, counter-screen for HCV NS3 helicase inhibitor project (AID 743271; in the data active = inhibition above about 28%). The following applies: E. coli SSB-DNA binding, stronger effect = higher value, concentration not given here.
Experiment [5] in a line: compounds distorting NS3 helicase fluorescence signal – biochemical, NIH Clinical Collection, artefact control for HCV NS3 helicase inhibitor project (AID 743272).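 Also: HCV NS3 helicase with a Cy5 labelled single stranded DNA probe.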 The following applies: fluorescence interference counterscreen, HCV NS3 helicase assay; stronger effect = lower value.
Experiment [6] is described as follows: Wnt pathway potentiators raising nuclear beta-catenin – imaging, WNT3A-conditioned medium, mouse C2C12, NPC library, primary screen (AID 1117326; in the data active = nuclear beta-catenin stimulation mostly above about 4.2%, no sharp cut-off; inactive = mostly below about 10%). The following applies: stronger effect = higher value.
The nature of experiment [7]: stimulators of insulin release from INS-1E, primary screen, cell-based, 5 mM glucose, NPC library (AID 1117329;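 active = compound raises insulin release from rat beta cells at 5 mM glucose, no numeric limit stated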). As to conditions: rat INS-1E insulin secretion, at 10 µM, stronger effect = higher value.
Experiment [8] can be described thus: growth inhibition of GSK3B-pretreated HCT116 cells – cell-based, CellTiter-Glo, 0.2 to 20 µM (AID 1117336;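 active = compounds lowering colon cancer cell viability after pretreatment blocking the GSK3B kinase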). The following applies: HCT116 viability after GSK3B inhibitor, at 20 µM, stronger effect = higher value.
Experiment [9] in a line: inhibition of endothelial tube formation, primary screen, imaging, VEGF stimulated, CD31 staining, tube area, NPC library (AID 1117340;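 active = compound that reduces growth-factor-driven endothelial tube area in a mixed cell culture, no cutoff stated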). As to conditions: VEGF-stimulated ADSC/ECFC co-culture, at 10 µM, stronger effect = higher value.
Experiment [10] in a line: GLP1 release stimulators, primary, NCI-H716, NPC library (AID 1117341;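 active = compound raises GLP1 secretion from the human gut endocrine cells, with no numeric limit stated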). The following applies: NCI-H716 cells, at 10 µM, stronger effect = higher value.
A short description of experiment [11]: HCT116 colon cancer cell growth inhibition, primary screen, CellTiter-Glo luminescence, NPC library (AID 1117342;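 active = compounds that lower survival of HCT116 colon cancer cells in the luminescence readout, no numeric limit stated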). As to conditions: at 20 µM (top of the series).
Experiment [12] in a line: reduced SW480 viability measured with CellTiter-Glo, NPC library, primary (AID 1117343;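 active = compounds that lower viability of the colon cancer cells in the luminescence readout, with no numeric limit stated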). The following applies: CellTiter-Glo luminescence; at 20 µM (top of the series).
Experiment [13] in a line: NPC library primary testing for decreased DLD-1 cell viability via CellTiter-Glo (AID 1117346;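 active = compounds that lower survival of DLD-1 colon cancer cells in the luminescence readout, no cutoff given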). The following applies: DLD-1 viability, CellTiter-Glo luminescence; at 20 µM (top of the series).
The target of experiment [14] is 6-phosphogluconate dehydrogenase, decarboxylating (Homo sapiens) (UniProt P52209). Put plainly: inhibition of human phosphogluconate dehydrogenase – biochemical, recombinant enzyme, NADPH absorbance, primary screen (AID 1159550;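 active = at least 20% inhibition of 6-phosphogluconate dehydrogenase activity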). As to conditions: recombinant 6PGD, NADPH absorbance 341 nm; at 10 µM; stronger effect = higher value.
Sequence of 6-phosphogluconate dehydrogenase, decarboxylating (Homo sapiens) (P52209 whole entry, looked up): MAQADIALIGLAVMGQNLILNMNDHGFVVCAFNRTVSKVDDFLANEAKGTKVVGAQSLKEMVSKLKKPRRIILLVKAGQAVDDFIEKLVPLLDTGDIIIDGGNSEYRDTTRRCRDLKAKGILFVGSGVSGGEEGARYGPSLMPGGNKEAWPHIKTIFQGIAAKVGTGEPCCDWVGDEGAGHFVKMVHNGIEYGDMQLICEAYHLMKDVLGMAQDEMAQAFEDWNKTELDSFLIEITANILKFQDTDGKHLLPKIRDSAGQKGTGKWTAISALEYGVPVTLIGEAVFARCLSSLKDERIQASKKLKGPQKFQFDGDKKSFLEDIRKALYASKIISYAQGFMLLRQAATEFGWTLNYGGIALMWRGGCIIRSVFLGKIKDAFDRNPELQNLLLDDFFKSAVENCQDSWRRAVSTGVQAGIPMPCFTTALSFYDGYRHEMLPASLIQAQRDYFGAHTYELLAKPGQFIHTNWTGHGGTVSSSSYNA
Experiment [15] in a line: viability loss with induced miR-34 in A549 – imaging, A549 dox-inducible miR-34, nuclei and caspase counts, primary screen (AID 1347080;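 active = compounds whose cell count with miR-34 switched on is under 0.7 times the count with it off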). As to conditions: A549 miR-34 inducible, Hoechst nuclei count, 48 h.
Experiment [16] is described as follows: MELAS cybrid and Rieske KO viability enhancers – cell-based, MELAS cybrids, Rieske KO mouse fibroblasts, CellTiter-Glo, primary screen (AID 1508586;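 active = mean z-score across replicates of 1.96 or higher in either the MELAS or the Rieske mutant cell line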;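 also: z relative to plate mean and SD of compound and empty wells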). As to conditions: low glucose.
Experiment [17] addresses NAD(+) hydrolase SARM1 (Homo sapiens) (UniProt Q6SZW1). Put plainly: blocking NAD cleavage by SARM1 SAM-TIR – cell lysate, NAD-Glo luminescence (AID 1508614;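 active = compound whose remaining NAD level is above about 45 nM, limit read from the data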;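 also: higher remaining NAD means stronger inhibition of SARM1 NADase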). As to conditions: SAM-TIR HEK293T lysate NADase, at 1 µM, stronger effect = higher value.
The target in experiment [18] is Mitogen-activated protein kinase 7 (Homo sapiens) (UniProt Q13164). Put plainly: Gal4-ERK5 driven luciferase induction – cell-based, HTS, primary screen (AID 1508626;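 active = luciferase signal above three times the same-plate solvent-only control wells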;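 also: luciferase driven by Gal4-ERK5 fusion binding five Gal4 sites before minimal TATA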). As to conditions: HeLa Gal4-ERK5 transactivation, 18 h, at 5 µM, stronger effect = higher value.
Sequence of Mitogen-activated protein kinase 7 (Homo sapiens) (Q13164 whole entry, looked up, the tested form may be a part): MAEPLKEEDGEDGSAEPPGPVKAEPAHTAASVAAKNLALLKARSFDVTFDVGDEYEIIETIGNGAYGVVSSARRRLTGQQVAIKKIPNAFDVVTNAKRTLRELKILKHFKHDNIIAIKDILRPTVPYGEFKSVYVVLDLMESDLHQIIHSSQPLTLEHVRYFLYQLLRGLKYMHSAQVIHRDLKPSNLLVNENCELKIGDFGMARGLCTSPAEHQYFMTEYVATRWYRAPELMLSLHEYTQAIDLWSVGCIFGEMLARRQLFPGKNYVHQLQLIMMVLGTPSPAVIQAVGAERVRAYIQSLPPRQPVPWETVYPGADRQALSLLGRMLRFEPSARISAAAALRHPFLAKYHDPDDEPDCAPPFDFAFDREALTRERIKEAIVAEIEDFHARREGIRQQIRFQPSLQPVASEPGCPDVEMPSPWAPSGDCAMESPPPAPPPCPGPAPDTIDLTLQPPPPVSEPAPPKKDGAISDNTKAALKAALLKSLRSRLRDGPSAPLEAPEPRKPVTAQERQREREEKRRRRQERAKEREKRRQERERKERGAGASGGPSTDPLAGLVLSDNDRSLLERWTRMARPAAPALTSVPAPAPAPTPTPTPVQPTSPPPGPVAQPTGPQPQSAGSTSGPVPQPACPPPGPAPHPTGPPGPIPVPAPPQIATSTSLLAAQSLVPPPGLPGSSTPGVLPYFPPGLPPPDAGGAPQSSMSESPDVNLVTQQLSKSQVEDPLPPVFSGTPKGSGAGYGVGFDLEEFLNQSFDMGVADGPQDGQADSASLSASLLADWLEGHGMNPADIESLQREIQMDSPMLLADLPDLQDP
The next experiment has as its system F380Y. Put plainly: BK channel mutant inhibitors and activators – cell-based, U2OS BacMam, thallium flux, beta subunits, selectivity assay, profiling panel (AID 1259406;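 active = thallium flux through the channel raised or lowered by more than 3 SD from vehicle-only wells, actives on both sides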;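 also: initial slope of Thallos dye fluorescence rise after thallium is added; log ratio against the mean of 0.3% DMSO vehicle wells on the same plate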). As to conditions: U2OS BacMam BK variants, at 30 µM.
The nature of experiment [19]: EMT-state selective cytotoxicity in co-culture – imaging, PC-3E GFP, TEM4-18 mCherry, primary screen (AID 1345086;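 active = compounds killing one labelled cell type while sparing the other, by normalised counts and ratio limits, not self-fluorescent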;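 also: cells exposed to compound for 72 h before imaging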;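 as to red/green cell ratio (normalised): normalised mesenchymal count divided by normalised epithelial count so high means epithelial killing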). The following applies: PC-3E GFP / TEM4-18 mCherry co-culture, imaging cell counts, at 1 µM.
Setting [20] is: MELAS cybrid survival, CellTiter-Glo 48 h, stronger effect = higher value.
The mark [21] stands for this setting: Rieske KO mouse fibroblast survival, CellTiter-Glo 72 h.

Molecules are shown by their SMILES. Where “and” joins values, the source holds several entries; their conditions need not be identical. Equal values may be shown once. Calls of active or inactive are those of the source. Unless noted, no rule for the calls is given here.

Sequence of NAD(+) hydrolase SARM1 (Homo sapiens) (Q6SZW1 whole entry, looked up, the tested form may be a part): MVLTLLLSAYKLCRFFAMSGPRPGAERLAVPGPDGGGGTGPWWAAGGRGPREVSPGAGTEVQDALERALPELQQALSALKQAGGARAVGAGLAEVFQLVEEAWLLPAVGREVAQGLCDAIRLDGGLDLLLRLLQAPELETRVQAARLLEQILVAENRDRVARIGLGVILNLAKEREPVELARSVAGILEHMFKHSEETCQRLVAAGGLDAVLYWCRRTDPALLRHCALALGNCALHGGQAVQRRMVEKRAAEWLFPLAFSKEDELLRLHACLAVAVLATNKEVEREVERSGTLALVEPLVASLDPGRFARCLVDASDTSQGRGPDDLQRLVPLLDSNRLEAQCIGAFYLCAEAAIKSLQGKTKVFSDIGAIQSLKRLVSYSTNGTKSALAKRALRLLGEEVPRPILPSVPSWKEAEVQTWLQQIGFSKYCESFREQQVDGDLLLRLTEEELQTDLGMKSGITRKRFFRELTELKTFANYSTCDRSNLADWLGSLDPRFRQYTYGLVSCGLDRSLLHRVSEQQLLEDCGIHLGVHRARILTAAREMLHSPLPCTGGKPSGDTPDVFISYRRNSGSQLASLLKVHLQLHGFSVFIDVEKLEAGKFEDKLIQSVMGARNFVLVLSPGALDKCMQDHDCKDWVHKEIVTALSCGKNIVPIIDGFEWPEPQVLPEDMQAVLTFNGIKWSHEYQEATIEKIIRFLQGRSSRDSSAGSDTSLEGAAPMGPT

Turning to `CC(=O)[C@H]1CC[C@H]2[C@@H]3C[C@H](C)C4=CC(=O)CC[C@]4(C)[C@H]3[C@@H](O)C[C@]12C`, in [1], the parasite load remaining was 57.6% (inactive) and 67.9% (inactive). The viability in [1] is 84.9% and 91.5%. Besides, the results for the fluorescence ratio in experiment [2] and in experiment [5] were 0.93 (inactive) and 0.99 (inactive), respectively. The inhibition is -0.45% (inactive) in [3], 0.29% (inactive) in experiment [4] and -11.2% (inactive) in experiment [14]. Besides, the nuclear beta-catenin stimulation in [6] (at 10 µM) is 0.3% (inactive); in [6] (stimulation, at 2 µM), -0.3%. Besides, the insulin secretion stimulation in [7] was 0% (inactive). Besides, the viability decrease in [8] was -48.8% (inactive). The tube area decrease in [9] is 13.8% (inactive). For the same molecule, the GLP1 secretion stimulation in experiment [10] is 0.4% (inactive). In addition, the inhibition of viability in experiment [11] is 14.4% (inactive). In addition, the viability decrease (inhibition) in experiment [12] was 11.1% (inactive); in experiment [13], -5.4% (inactive). Moreover, the fold change in experiment [15] (stronger effect = lower value, cell number ratio, induced over uninduced) is 0.951 (inactive) and 0.798 (inactive); in [15] (measured here: relative caspase fold change +Dox/-Dox), 1.06 and 1.54. The cell count in [15] (measured here: total cells with miR-34 induction, stronger effect = lower value) was 6580 and 6920; in experiment [15] (measured here: total cells without miR-34 induction), 6920 and 8680. For the same molecule, the z-score in [16] (setting [20]) is 0.756 (inactive); in experiment [16] (setting [21]), 1.33. Further, the remaining NAD in experiment [17] is 10 nM (inactive). Also, in experiment [18], the luciferase signal was 84 AU (inactive). Also, the log fold change Tl+ flux in the experiment with F380Y was -0.0207 (inactive).
With `CCS(=O)(=O)CCn1c([N+](=O)[O-])cnc1C`, the fluorescence ratio was 0.97 (inactive) in [2] and 0.92 (inactive) in experiment [5]. The inhibition is -0.22% (inactive) in experiment [3], 1.18% (inactive) in [4] and -3.03% (inactive) in experiment [14]. Further, the nuclear beta-catenin stimulation was 0.7% (inactive) in [6] (at 10 µM) and 0.6% in experiment [6] (stimulation, at 2 µM). Also, the insulin secretion stimulation in experiment [7] was -2% (inactive). Also, in experiment [8], the viability decrease is -16.5% (inactive). Also, the tube area decrease in experiment [9] was -0.1% (inactive). Moreover, the GLP1 secretion stimulation in [10] is 2.3% (inactive). Besides, the inhibition of viability in [11] is 6.2% (inactive). Further, the viability decrease (inhibition) in experiment [12] was -14.6% (inactive); in experiment [13], -1.25% (inactive). For the same molecule, in experiment [19] (actives lie on both sides, counts scaled to control wells, 1 = unselective), the red/green cell ratio (normalised) was 0.88 (inactive). Also, the normalised cell number was 1.27 in experiment [19] (measured here: epithelial PC-3E GFP cell survival) and 1.12 in experiment [19] (measured here: mesenchymal TEM4-18 mCherry cell survival). The z-score in experiment [16] (setting [20]) is -0.299 (inactive) and 0.791 (inactive) and -0.0778 (inactive); in [16] (setting [21]), -0.288 and 0.13 and -0.654. Also, the remaining NAD in experiment [17] is 10 nM (inactive). For the same molecule, in experiment [18], the luciferase signal was 36 AU (inactive). In the experiment with F380Y, the log fold change Tl+ flux was 0.0247 (inactive).
As to `O=C1[C@H](CC[C@H](O)c2ccc(F)cc2)[C@@H](c2ccc(O)cc2)N1c1ccc(F)cc1`, the parasite load remaining in experiment [1] was 62.8% (inactive). This molecule gave a viability in [1] of 65.3%. For the same molecule, the fluorescence ratio in experiment [2] is 0.97 (inactive); in experiment [5], 0.95 (inactive). Besides, the inhibition is 2.77% (inactive) in [3], 3.75% (inactive) in experiment [4] and -1.06% (inactive) in experiment [14]. The nuclear beta-catenin stimulation in [6] (at 10 µM) is 4.5% (inactive); in experiment [6] (stimulation, at 2 µM), -0.4%. In experiment [7], the insulin secretion stimulation is 6% (inactive). Also, the viability decrease in experiment [8] was 20.8% (inactive). Also, the tube area decrease in experiment [9] was 19.9% (inactive). Besides, the GLP1 secretion stimulation in experiment [10] is 7.4% (inactive). Further, in experiment [11], the inhibition of viability was 32.6% (inactive). For the same molecule, the results for the viability decrease (inhibition) in [12] and in experiment [13] were 10.1% (inactive) and 18% (inactive), respectively. The results for the z-score in experiment [16] (setting [20]) and in [16] (setting [21]) were -0.744 (inactive) and 0.307, respectively. The remaining NAD in experiment [17] is 10 nM (inactive). Further, in [18], the luciferase signal is 44 AU (inactive). The log fold change Tl+ flux in the experiment with F380Y was 0.0275 (inactive).
